Cycloheximide cs – counter-screen for Shiga toxin inhibitors: cycloheximide protein synthesis inhibition; 300,000 tested, 12% active; max response, %; cell reporter, cycloheximide protein synthesis inhibition counterscreen; in the data active means max response mostly above about 13%, no sharp cut-off; inactive means mostly below about 14%; further: read at 38.3 µM for the half of the compounds with a filed dose; 0% is about no effect
Shiga toxin inh – Shiga toxin inhibition. Vero cells, Shiga toxin protein synthesis inhibition reporter. inhibition, % at 38.7 µM. 290,000 tested, 9.2% active. AID 2315; in the data active means inhibition mostly above about 28%, no sharp cut-off; inactive means mostly below about 43%; further: 0% is about no effect
Sm TGR inh – inhibitors of Schistosoma mansoni thioredoxin glutathione reductase; Q962Y6; purified TGR, DTNB reduction, TNB absorbance 405 nm; Potency, µM (series often up to 114 µM), without a hit: top-dose activity change, negative = inhibition, hits mostly inhibitors; 360,000 tested, 3% active; AID 485364; further: potency means the concentration at half of the fitted maximal effect; on the % scale 0 is the no-effect control and ±100 the full control effect; nearly all actives have a fitted effect of over 60% in size
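Kinetic colorimetric format: TGR-catalysed, NADPH-driven DTNB reduction monitored via TNB absorbance. Enzyme dispensed at 20 nM; compound exposure 15 min at room temperature before reaction start.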
Pf growth 48h – inhibits P. falciparum growth in the first generation, 48 h; AID 504832; P. falciparum luciferase growth in erythrocytes, 48 h; 310,000 tested, 5.9% active; Potency, µM (top dose mostly 28.7 µM), inactives show at the top dose activity change, negative = inhibition, hits mostly inhibitors; further: potency means the concentration at half of the fitted maximal effect; on the % scale 0 is the no-effect control and ±100 the full control effect
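A one-generation exposure of luciferase-tagged malaria parasites in RPMI 1640/Albumax erythrocyte culture, 37 C and 5% CO2. Inhibition is inferred from decreased luminescence after adding detection reagent.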
NS1 function inh – inhibitors of influenza NS1 protein function | Potency, µM (titrated, usually from 46.1 µM), without a hit: top-dose activity, positive = more growth | 270,000 tested, 0.4% active; calls by dose curve; further: potency means the concentration at half of the fitted maximal effect; actives are rising curves; nearly all actives have a fitted effect of over 50% in size
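Read-out: OD600 growth recovery of NS1-expressing budding yeast. Cells grown overnight at 30C in -URA glucose medium, washed, resuspended and diluted 1:100 in 2% galactose assay medium, pH 6.0. Same strain lacking NS1 served as positive control.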
Pf growth 96h – P. falciparum growth inhibition at 96 hour, primary screen for plastid delayed-death inhibitors; Potency, µM (highest dose often 28.7 µM), for inactives: top-dose activity change, negative = inhibition, most hits filed as inhibitors; P. falciparum luciferase reporter growth, 96 h; 320,000 tested, 6.9% active; AID 504834; further: potency means the concentration at half of the fitted maximal effect; on the % scale 0 is the no-effect control and ±100 the full control effect
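Infected RBCs, 2% Hct / 0.05% parasitemia final; luciferase-reporter P. falciparum; cpd 96 h, 37 C, 5% CO2; luciferase detection reagent; luminescence.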
Starred values were filed as active, the others as inactive; [ ] = dose if it differs, or a comment. Rows were chosen to be rich in hits. Some 21% of all compounds tested hit in one or more screens of this group. Unless noted, the call rests on the fitted dose curve; in most records, active means well fitted curve in the direction sought with a large enough effect; inconclusive means small, poorly fitted or top-dose-only effect, or another doubt; inactive means no such curve, though single readings can be large; an effect the other way counts as inactive or inconclusive.

How did CCN(Cc1ccccc1)C(=O)c1ccc(C)c(S(=O)(=O)N2CCCCC2)c1 do in these assays?
Sm TGR inh: 0%; Pf growth 48h: inconclusive; Pf growth 96h: inconclusive

Results for COc1cccc(C2C=C(c3ccc(C)c(C)c3)Nc3nnnn32)c1OC (centres undefined) ?
Sm TGR inh: -17%

Results for CCc1ccc(C(O)(CC(C)C)C(CN2CCOCC2)c2ccccc2)cc1 (centres undefined) ?
Cycloheximide cs: -3; Shiga toxin inh: 11; Sm TGR inh: 10%; Pf growth 48h: inconclusive; NS1 function inh: 2%; Pf growth 96h: -2%

Results for CCNc1ccc(S(=O)(=O)NCCN(C)C)cc1[N+](=O)[O-] ?
Cycloheximide cs: 2; Shiga toxin inh: -18; Sm TGR inh: 0%; Pf growth 48h: 5%; Pf growth 96h: 12%

How did Cc1sc(NC(=O)c2ccco2)c(CN2CCN(Cc3ccccc3)CC2)c1C do in these assays?
Cycloheximide cs: 7; Shiga toxin inh: 4; Sm TGR inh: -20%; Pf growth 48h: 9.3µM*; Pf growth 96h: inconclusive

What do the screens show for `O=C(Nc1ccc(CN2CCOCC2)cc1)c1cc2ccccn2n1`?
Cycloheximide cs: 22*; Shiga toxin inh: 38*; Sm TGR inh: -7%; Pf growth 48h: 64%; NS1 function inh: -33%; Pf growth 96h: 10%

Results for O=C(NC1CCN(S(=O)(=O)c2ccc(Cl)c(F)c2)CC1)c1cccnc1 ?
Cycloheximide cs: -4; Shiga toxin inh: 4; Sm TGR inh: -3%; Pf growth 48h: -15%; NS1 function inh: 1%; Pf growth 96h: 62%

How did COc1ccc(Cn2c(CCC(=O)N3CCN(c4ccccn4)CC3)nc3ncccc3c2=O)cc1 do in these assays?
Cycloheximide cs: 5; Shiga toxin inh: 32; Sm TGR inh: 3%; Pf growth 48h: 12µM*; NS1 function inh: -27%; Pf growth 96h: inconclusive

How did CCOc1ccc2ccccc2c1/C=N/NC(=O)CNC(=O)C(c1ccccc1)c1ccccc1 do in these assays?
Cycloheximide cs: 0; Shiga toxin inh: -1; Sm TGR inh: -1%; Pf growth 48h: 21%; NS1 function inh: 2%; Pf growth 96h: -16%

How did CCCN(CCC)C(=O)C1CC(=O)OC12CCCCC2 (centres undefined) do in these assays?
Cycloheximide cs: -3; Shiga toxin inh: -7; Pf growth 48h: -7%; NS1 function inh: -1%; Pf growth 96h: 39%

Results for O=S(=O)(c1ccc(Br)cc1)c1nnn2c1nc(NCCc1ccccc1)c1sccc12 ?
Sm TGR inh: 1%

Results for CCOc1ccc(CNc2ccc(N3CCN(Cc4ccccc4)CC3)cc2)cc1 ?
Cycloheximide cs: 1; Shiga toxin inh: -11; Sm TGR inh: -23%; Pf growth 48h: 3%; NS1 function inh: -4%; Pf growth 96h: 9.3µM*

What do the screens show for `O=C(Nc1ccc(CN2CCOCC2)cc1)c1ccc(-c2ccc(Cl)cc2Cl)o1`?
Cycloheximide cs: 8; Shiga toxin inh: -7; Sm TGR inh: 50µM*; Pf growth 48h: 2.1µM*; NS1 function inh: -1%; Pf growth 96h: -4%

Results for CN(C)C(=O)CN1CCN(C(=O)CCl)CC1 ?
Cycloheximide cs: -2; Shiga toxin inh: -3; Sm TGR inh: 45µM*; Pf growth 48h: -19%; Pf growth 96h: inconclusive

How did Cc1ccc(CSc2nnc(SCC(=O)N/N=C/C=C/c3ccccc3[N+](=O)[O-])s2)cc1 do in these assays?
Cycloheximide cs: 21*; Shiga toxin inh: 48*; Sm TGR inh: 2%; Pf growth 48h: 198%; NS1 function inh: -13%; Pf growth 96h: 111%

Results for CC1(C)CC(=O)C2=C(C1)NC1=C(C(=O)c3ccccc31)C2c1cccnc1 (centres undefined) ?
Cycloheximide cs: -4; Shiga toxin inh: -5; Sm TGR inh: -22%; Pf growth 48h: -23%; NS1 function inh: 0%; Pf growth 96h: 12%

What do the screens show for `O=C(Nc1ccc(Cl)cc1)[C@@H]1[C@@H]2C(=O)N(c3ccc4ccccc4c3)C(=O)[C@@H]2[C@H]2C=CC=NN21`?
Cycloheximide cs: -4; Shiga toxin inh: -13; Sm TGR inh: inconclusive; Pf growth 48h: -23%; NS1 function inh: 2%

What do the screens show for `Cc1ccc2oc(=O)c3cc(C(=O)NCc4ccco4)sc3c2c1`?
Cycloheximide cs: -1; Shiga toxin inh: -9; Sm TGR inh: -3%; NS1 function inh: inconclusive; Pf growth 96h: 9.3µM*

How did Cc1cccc(Cn2c(=O)n(-c3ccc(Cl)c(Cl)c3)c(=O)c3c(C)c(C)sc32)c1 do in these assays?
Sm TGR inh: 10%

Results for Cc1ccc(NC(=O)C(=O)NCC(c2cccnc2)N2CCN(c3ccccc3F)CC2)cc1Cl (centres undefined) ?
Sm TGR inh: 21%

How did COc1ccc(NC(=O)CN2CCN(CC(=O)Nc3ccc(F)cc3F)CC2)cc1 do in these assays?
Cycloheximide cs: 24*; Shiga toxin inh: 30*; Sm TGR inh: -33%; Pf growth 48h: 14%; NS1 function inh: 0%; Pf growth 96h: -6%

How did COCCCNC(=O)c1c(NC(=O)Cc2coc3cc(C)cc(C)c23)sc2c1CCCC2 do in these assays?
Sm TGR inh: 4%

Results for CCN(CC)S(=O)(=O)c1ccc2oc(SCc3ccc(F)cc3)nc2c1 ?
Cycloheximide cs: 12*; Shiga toxin inh: 6; Sm TGR inh: 7%; Pf growth 48h: inconclusive; NS1 function inh: -14%; Pf growth 96h: inconclusive

What do the screens show for `O=C(Nc1ccc2c(c1)OCCO2)N1CCN(Cc2ccccc2)CC1`?
Cycloheximide cs: 38*; Shiga toxin inh: 61*; Sm TGR inh: 16%; Pf growth 48h: 476%; Pf growth 96h: 376%

How did Cc1ccc(Cl)cc1NC(=O)COc1ccccc1 do in these assays?
Cycloheximide cs: 16*; Shiga toxin inh: 30; Sm TGR inh: 6%; Pf growth 48h: 16%; NS1 function inh: -2%; Pf growth 96h: 22%

What do the screens show for `Cn1nnnc1Sc1ncnc2scc(-c3ccc[nH]3)c12`?
Sm TGR inh: 11µM*; Pf growth 48h: 10µM*; Pf growth 96h: inconclusive

What do the screens show for `Cc1ccc(C)c(OC(C)C(=O)Nc2ccc(S(=O)(=O)Nc3nccs3)cc2)c1` (centres undefined)?
Cycloheximide cs: -3; Shiga toxin inh: 2; Sm TGR inh: 5%; Pf growth 48h: -15%; NS1 function inh: 2%; Pf growth 96h: 7%

What do the screens show for `COc1ccccc1C(=O)COC(=O)Cc1c[nH]c2ccccc12`?
Sm TGR inh: 0%; Pf growth 48h: 13%; Pf growth 96h: 44%

What do the screens show for `CC(C)c1ccc(NC(=O)CCNC(=O)Cn2cnc3ccccc3c2=O)cc1`?
Cycloheximide cs: -3; Shiga toxin inh: 18; Sm TGR inh: 5%; Pf growth 48h: -1%; NS1 function inh: -12%; Pf growth 96h: 26%

What do the screens show for `CCOc1ccc(-c2cc3nc(C4CCN(C(=O)OC(C)(C)C)CC4)c(C(=O)O)cn3n2)cc1`?
Cycloheximide cs: 24*; Shiga toxin inh: -5; Sm TGR inh: -11%; Pf growth 48h: 0.47µM*; NS1 function inh: 26%; Pf growth 96h: inconclusive

Source: PubChem
